Results published in PubChem BioAssay (EPA / NIEHS).
The source made the active and inactive calls. The calls were made as follows: active = hit-call score of the fitted dose curve at least 0.9, where 1 is the maximum; inactive = score below 0.9.

How the values were obtained:
[1] = BSK_hDFCGF_Proliferation: Cell Proliferation Assessment in the BioMAP Diversity Plus: hDFCGF Assay (AID 2283059); settings: primary human foreskin fibroblasts;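 also: curves fitted for both rise and fall of signal versus DMSO baseline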
Outline: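 Sub-confluent human foreskin fibroblast cultures receive test chemical […]. Relative cell number is quantified by sulforhodamine B staining (0.1%, after 10% TCA fixation) at 560 nm, with bidirectional fitting referenced to DMSO.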

[2] = read-out: Macrophage colony-stimulating factor (MCSF), CSF1 (gene 1435); test: BSK_hDFCGF_MCSF: BioMAP Diversity Plus: hDFCGF Assay for Macrophage colony-stimulating factor (MCSF) Biomarker Activity (AID 2283060); settings: primary human foreskin fibroblasts; actives raise or lower the signal
Outline: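 M-CSF levels read by ELISA at 24 h post-dosing in human skin fibroblasts. Parallel cultures stained with SRB assessed cytotoxicity at the same time point; response fitted in both directions against the DMSO baseline.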

[3] = BSK_hDFCGF_SRB: Viability Assessment in the BioMAP Diversity Plus: hDFCGF Assay (AID 2283061); settings: primary human foreskin fibroblasts;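 also: cells exposed to compound for 24 h before the read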
Outline: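 Viability was read as total protein: after 10% TCA fixation, wells were stained with 0.1% sulforhodamine B and read at 560 nm. Primary human foreskin fibroblasts were dosed for 24 h, with bidirectional fitting versus DMSO.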

[4] = read-out: TIMP metallopeptidase inhibitor 1 (TIMP1), TIMP1 (gene 7076); test: BSK_hDFCGF_TIMP1: BioMAP Diversity Plus: hDFCGF Assay for TIMP metallopeptidase inhibitor 1 (TIMP1) Biomarker Activity (AID 2283062); settings: primary human foreskin fibroblasts; actives raise or lower the signal
Outline: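 TIMP-1 measured by ELISA 24 h after chemical dosing of primary human skin fibroblasts, with gain or loss fitted relative to DMSO. Parallel SRB staining (560 nm) monitored overt cytotoxicity.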

[5] = read-out: Monokine induced gamma interferon (MIG), CXCL9 (gene 4283); test: BSK_hDFCGF_MIG: BioMAP Diversity Plus: hDFCGF Assay for Monokine induced gamma interferon (MIG) Biomarker Activity (AID 2283063); settings: primary human foreskin fibroblasts; actives raise or lower the signal
Outline: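 Human primary foreskin fibroblasts in the hDFCGF system, exposed to test chemical for 24 h; MIG measured by ELISA. Bidirectional curve fitting against DMSO negative control as activity baseline.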

[6] = read-out: Matrix Metallopeptidase 1 (MMP1), MMP1 (gene 4312); test: BSK_hDFCGF_MMP1: BioMAP Diversity Plus: hDFCGF Assay for Matrix Metallopeptidase 1 (MMP1) Biomarker Activity (AID 2283064); settings: primary human foreskin fibroblasts; actives raise or lower the signal
Outline: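 ELISA read-out of MMP1 from human foreskin fibroblasts (primary skin cells), 24 h post-dose. Gain or loss of signal was fitted bidirectionally versus DMSO negative control; cytotoxicity was checked by SRB in parallel cultures.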

[7] = read-out: Plasminogen activator inhibitor-1 (PAI1), SERPINE1 (gene 5054); test: BSK_hDFCGF_PAI1: BioMAP Diversity Plus: hDFCGF Assay for Plasminogen activator inhibitor-1 (PAI1) Biomarker Activity (AID 2283066); settings: primary human foreskin fibroblasts; actives raise or lower the signal
Outline: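 ELISA readout of PAI-1 from primary human skin fibroblast cultures, 24 h after compound addition. Gain or loss of signal was fitted bidirectionally against DMSO baseline.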

[8] = read-out: Intercellular Adhesion Molecule 1 (ICAM1), ICAM1 (gene 3383); test: BSK_KF3CT_ICAM1: BioMAP Diversity Plus: KF3CT Assay for Intercellular Adhesion Molecule 1 (ICAM1) Biomarker Activity (AID 2283067); settings: primary human keratinocytes with fibroblasts; actives raise or lower the signal
Outline: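 Cell-surface ICAM-1 was measured by ELISA 24 h after dosing primary human skin keratinocytes co-cultured with fibroblasts. Parallel SRB staining tracked overt cytotoxicity. Gain or loss of signal was fitted relative to DMSO.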

[9] = read-out: Interferon-gamma inducible Protein 10 (IP10), CXCL10 (gene 3627); test: BSK_KF3CT_IP10: BioMAP Diversity Plus: KF3CT Assay for Interferon-gamma inducible Protein 10 (IP10) Biomarker Activity (AID 2283068); settings: primary human keratinocytes with fibroblasts; actives raise or lower the signal
Outline: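 ELISA read-out of IP-10 after 24 h chemical dosing of human skin primary co-culture (keratinocytes, foreskin fibroblasts). Gain or loss of signal relative to DMSO, bidirectional curve fit.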

[10] = BSK_KF3CT_SRB: Viability Assessment in the BioMAP Diversity Plus: KF3CT Assay (AID 2283069); settings: primary human keratinocytes with fibroblasts;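 also: total protein by sulforhodamine B staining as a cytotoxicity measure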
Outline: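 SRB read-out at 560 nm (0.1% stain, TCA-fixed cells) gauges overt cytotoxicity in a human skin keratinocyte–fibroblast co-culture 24 h post-dosing. Signal change was fitted bidirectionally relative to DMSO control.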

[11] = read-out: Interleukin-1 alpha (IL1a), IL1A (gene 3552); test: BSK_KF3CT_IL1a: BioMAP Diversity Plus: KF3CT Assay for Interleukin-1 alpha (IL1a) Biomarker Activity (AID 2283070); settings: primary human keratinocytes with fibroblasts; actives raise or lower the signal
Outline: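 Primary skin co-culture (keratinocytes, foreskin fibroblasts), 24 h exposure; ELISA for IL-1a; bidirectional curve fit vs DMSO.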

[12] = read-out: TIMP metallopeptidase inhibitor 2 (TIMP2), TIMP2 (gene 7077); test: BSK_KF3CT_TIMP2: BioMAP Diversity Plus: KF3CT Assay for TIMP metallopeptidase inhibitor 2 (TIMP2) Biomarker Activity (AID 2283071); settings: primary human keratinocytes with fibroblasts; actives raise or lower the signal
Outline: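 ELISA readout of TIMP-2 in keratinocyte plus foreskin fibroblast co-cultures (human skin primary cells), 24 h post-dose. Gain or loss of signal fitted relative to DMSO.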

[13] = read-out: C-C motif chemokine 2 (Homo sapiens) (UniProt P13500); test: BSK_KF3CT_MCP1: BioMAP Diversity Plus: KF3CT Assay for Monocyte Chemoattractant Protein 1 (MCP1/CCL2) Biomarker Activity (AID 2283073); settings: primary human keratinocytes with fibroblasts; actives raise or lower the signal
Outline: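 ELISA read-out of MCP-1, 24 h post-dose, in primary human skin keratinocytes co-cultured with fibroblasts. Parallel SRB staining monitors cytotoxicity; changes fitted both directions relative to DMSO.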

[14] = read-out: Matrix Metallopeptidase 9 (MMP9), MMP9 (gene 4318); test: BSK_KF3CT_MMP9: BioMAP Diversity Plus: KF3CT Assay for Matrix Metallopeptidase 9 (MMP9) Biomarker Activity (AID 2283074); settings: primary human keratinocytes with fibroblasts; actives raise or lower the signal
Outline: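 ELISA read-out of MMP-9 at 24 h post-dosing in a co-culture of human skin keratinocytes and foreskin fibroblasts. Gain or loss of signal was fitted in both directions against DMSO.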

[15] = read-out: urokinase plasminogen activator (uPA), PLAU (gene 5328); test: BSK_KF3CT_uPA: BioMAP Diversity Plus: KF3CT Assay for urokinase plasminogen activator (uPA) Biomarker Activity (AID 2283075); settings: primary human keratinocytes with fibroblasts; actives raise or lower the signal
Outline: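 Skin co-culture (keratinocytes + foreskin fibroblasts), human primary; 24 h post-dose; uPA by ELISA; gain/loss fit vs DMSO baseline.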

CD40, CD40 (gene 958) = test: BSK_LPS_CD40: BioMAP Diversity Plus: LPS Assay for CD40 Biomarker Activity (AID 2283076); settings: primary human HUVEC with PBMC; actives raise or lower the signal
Outline: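 In the LPS system of human endothelial cells with peripheral blood mononuclear cells, CD40 levels were read by ELISA 24 h post-treatment. Signal changes in either direction were fitted against the DMSO baseline, with parallel SRB protein staining.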

[16] = read-out: E-selectin (Homo sapiens) (UniProt P16581); test: BSK_LPS_Eselectin: BioMAP Diversity Plus: LPS Assay for Eselectin Biomarker Activity (AID 2283077); settings: primary human HUVEC with PBMC; actives raise or lower the signal
Outline: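 E-selectin ELISA on LPS-stimulated endothelial cell/PBMC co-cultures, read 24 h post-treatment; gains and losses fitted against DMSO. Parallel SRB staining (0.1% SRB after 10% TCA fixation, 560 nm) flags overt cytotoxicity.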

[17] = read-out: Interleukin-8 (IL8), CXCL8 (gene 3576); test: BSK_LPS_IL8: BioMAP Diversity Plus: LPS Assay for Interleukin-8 (IL8) Biomarker Activity (AID 2283078); settings: primary human HUVEC with PBMC; actives raise or lower the signal
Outline: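 ELISA read-out of IL-8 after 24 h chemical treatment of LPS-activated endothelial/PBMC human primary co-cultures. Changes either up or down relative to DMSO; overt cytotoxicity checked by sulforhodamine B staining in parallel wells.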

[18] = read-out: Transforming growth factor beta 1 (TGFb1), TGFB1 (gene 7040); test: BSK_KF3CT_TGFb1: BioMAP Diversity Plus: KF3CT Assay for Transforming growth factor beta 1 (TGFb1) Biomarker Activity (AID 2283072); settings: primary human keratinocytes with fibroblasts; actives raise or lower the signal
Outline: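 Read-out: ELISA for TGF-b1 in keratinocyte/foreskin fibroblast human skin co-culture, 24 h after dosing; bidirectional curve fit vs DMSO baseline; gain or loss of signal scored.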

Measured: AC50

Chain of E-selectin (Homo sapiens) (P16581 whole entry, looked up): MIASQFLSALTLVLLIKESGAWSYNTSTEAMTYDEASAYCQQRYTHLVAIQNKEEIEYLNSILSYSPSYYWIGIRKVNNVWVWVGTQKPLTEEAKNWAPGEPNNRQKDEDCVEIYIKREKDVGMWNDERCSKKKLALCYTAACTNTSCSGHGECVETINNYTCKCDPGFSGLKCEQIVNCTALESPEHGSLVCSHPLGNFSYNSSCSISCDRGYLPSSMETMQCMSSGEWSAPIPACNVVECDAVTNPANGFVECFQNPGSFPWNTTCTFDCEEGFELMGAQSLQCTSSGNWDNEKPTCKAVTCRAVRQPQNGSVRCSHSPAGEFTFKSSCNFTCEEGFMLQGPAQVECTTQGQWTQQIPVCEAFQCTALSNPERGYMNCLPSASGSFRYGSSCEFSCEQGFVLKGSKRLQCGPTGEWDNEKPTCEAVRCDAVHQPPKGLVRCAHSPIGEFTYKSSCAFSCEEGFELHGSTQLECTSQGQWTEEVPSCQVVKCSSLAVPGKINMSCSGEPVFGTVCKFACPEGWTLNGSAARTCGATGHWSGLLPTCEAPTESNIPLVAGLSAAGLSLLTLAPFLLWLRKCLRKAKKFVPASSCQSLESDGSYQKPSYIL

Nc1ccc(-c2ccc(N)cc2)cc1
not listed: [18]
inactive: all other assays above

Cc1cc2c3c(c1)C(c1ccccc1)=N[C@@H](NC(=O)c1ccncc1)C(=O)N3CC2
active: [1] 11.5 µM | [6] 14 µM | [7] 5.53 µM | CD40, CD40 (gene 958) 3.97 µM
not listed: [15] | [18]
inactive: all other assays above

Cc1ccc(O)c(C)c1
active: [1] 12.4 µM | CD40, CD40 (gene 958) 11.6 µM
not listed: [15] | [18]
inactive: all other assays above

O=C(O)C(F)(F)C(F)(F)C(F)(F)C(F)(F)C(F)(F)F
not listed: [15]
inactive: all other assays above

C[C@]12CCC(=O)C=C1CC[C@@H]1[C@@H]2CC[C@@]2(C)[C@H]1CC[C@]2(C)O
not listed: [15] | [18]
inactive: all other assays above
